Experimental findings from PubChem BioAssay (NCATS) are described below.

Molecules are shown by their SMILES. Inconclusive results are not listed. The source made the active and inactive calls. Calls come from the whole dose curve; as a rule, active = well fitted curve in the direction sought with a large enough effect; inconclusive = small, poorly fitted or top-dose-only effect, or another doubt; inactive = no such curve, though single readings can be large; an effect the other way counts as inactive or inconclusive.

Assay [1] has as its system Zika virus NS2B-NS3 protease (linked construct). The experiment in a line: Primary screen NINDS Rhodamine qHTS for Zika virus inhibitors (AID 1347160). Note: nearly all actives have a fitted effect of over 55% in size. A digest of the protocol:
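Aprotinin served as in-plate control. Conditions: 25 nM linked NS2B-NS3, pH 8.0 Tris buffer, titrated compounds, 15 min preincubation and 15 min reaction with 1.5 microM Rhod110 substrate at room temperature.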

For assay [2], the target named is Calcium and integrin-binding protein 1 (Homo sapiens) (UniProt Q99828). The experiment in a line: Primary qHTS for Identification of Calcium Integrin Binding Protein 1 (CIB1) Competitor (AID 1508620).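 Note: GST tagged CIB1 binding a fluorescein labelled alphaIIb integrin peptide tracer; top concentration of the series differs between compounds.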 A digest of the protocol: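 CIB1-GST (1 uM final) and compound incubated 15 min at room temperature before adding FITC-alphaIIb peptide tracer (100 nM final). Competition for binding read by fluorescence polarization (ex 480, em 540) after another 15 min at room temperature.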
Sequence of Calcium and integrin-binding protein 1 (Homo sapiens) (Q99828 whole entry, looked up): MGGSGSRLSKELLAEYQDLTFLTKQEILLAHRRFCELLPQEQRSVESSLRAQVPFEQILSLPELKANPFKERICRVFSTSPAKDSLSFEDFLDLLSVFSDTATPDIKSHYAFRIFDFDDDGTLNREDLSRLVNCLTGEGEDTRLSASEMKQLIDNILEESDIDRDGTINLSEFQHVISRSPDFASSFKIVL

A short description of assay [3]: Primary qHTS for inhibitors of nuclear receptor binding SET domain protein 2 (NSD2) in an isogenic RCH-ACV NSD2 p.E1099K mutant (9B) (AID 1645876). Note: potency is the fitted concentration of half-maximal effect; nearly all actives have a fitted effect of over 70% in size.
The nature of assay [4]: Primary qHTS for inhibitors of nuclear receptor binding SET domain protein 2 (NSD2) in an RCH-ACV wild type WT cells (2C) (AID 1645877). Note: potency is the fitted concentration of half-maximal effect; nearly all actives have a fitted effect of over 70% in size.
Assay [5] has as its target Glutathione peroxidase 1 (Homo sapiens) (UniProt P07203). The experiment in a line: Primary qHTS Assay for Inhibitors of Recombinant Selenoprotein Glutathione Peroxidase 1 (GPX1) (AID 1845191). Note: nearly all actives have a fitted effect of over 65% in size. A digest of the protocol:
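NADPH consumption tracked by fluorescence at 340/450 nm between t=0 and t=15 min, room temperature. Final mix: 10 nM GPX1, 100 nM glutathione reductase, 1 mM GSH, 0.5 mM NADPH, 0.5 mM cumene hydroperoxide, 0.01% BSA; 30 min compound–enzyme preincubation.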
(In general: Quantitative high-throughput screening tests each substance at several concentrations.)

Assay [6] has as its target Phospholipid hydroperoxide glutathione peroxidase GPX4 (Homo sapiens) (UniProt P36969). The experiment in a line: Primary qHTS Assay for Inhibitors of Recombinant Selenoprotein Glutathione Peroxidase 4 (GPX4) (AID 1845192). Note: nearly all actives have a fitted effect of over 65% in size. Particulars: outcome: dose series up to 50 µM unless noted. The method, boiled down: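 NADPH consumption followed by fluorescence at 340/450 nm, t=0 and after 15 min at room temperature. Reaction started with cumene hydroperoxide (0.5 mM final) after 30 min compound–GPX4 preincubation; final 200 nM GPX4, 100 nM GR, 1 mM GSH, 0.5 mM NADPH.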

Assay [7] addresses Luciferin 4-monooxygenase (Photinus pyralis) (UniProt P08659). The experiment in a line: Primary firefly luciferase (FLuc) qHTS assay for identification of artifact compounds. (AID 1845220). Note: nearly all actives have a fitted effect of over 60% in size. A digest of the protocol:
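FLuc 10 nM; luciferin 10 uM; ATP 10 uM; Tris-acetate pH 7.6, Mg-acetate 10 mM; 15 min RT preincubation; 5 min reaction; luminescence.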

Assay [8] in a line: Primary fluorescence-based thiol-reactive (MSTI) qHTS assay for identification of artifact compounds. (AID 1845221). Note: nearly all actives have a fitted effect of over 65% in size. Note: potency is the fitted concentration of half-maximal effect. A digest of the protocol:
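A multi-concentration qHTS design tested compounds against 4 uM MSTI, pH 7.4 phosphate-buffered saline. Plates were protected from light for 1 h at room temperature before imaging fluorescence.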

Assay [9] can be described thus: Primary redox qHTS assay for identification of artifact compounds. (AID 1845223). The method, boiled down:
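Redox-cycling detection via DTT (250 uM final) oxidation coupled to Amplex Red (25 uM)/HRP (250 mU/mL) in HBSS. 15 min preincubation plus 30 min after DTT, room temperature. Ex/Em 525/598 nm; 4-parameter Hill fit against DMSO and 10 uM DA3003.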

The subject of a further assay is C33A. The experiment in a line: Primary qHTS to identify gynecologic anti-cancer compounds using libraries of approved drugs and bioactive compounds (AID 1345084). Note: nearly all actives have a fitted effect of over 55% in size. The conditions noted are these: Gynecologic cancer cell panel viability, ATPlite luminescence, 48 h; series mostly up to 57.5 µM. A digest of the protocol:
(§1)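 ATP-based viability (ATPlite), 1,000 cells/well, 16 h pre-incubation, 48 h compound at 37 C, 5% CO2, 15 min RT before read.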

The next assay concerns CASKI. The assay is described as above. The conditions noted are these: Gynecologic cancer cell panel viability, ATPlite luminescence, 48 h; series mostly up to 57.5 µM. A digest of the protocol:
as §1
On the technique in general: ATP-based viability assays read luminescence as a measure of living cells.

Another assay has as its system Es-2. The description is as above. The conditions noted are these: Gynecologic cancer cell panel viability, ATPlite luminescence, 48 h; series mostly up to 57.5 µM. A digest of the protocol:
as §1

A further assay deals with HeLa. The assay is described as above. The conditions noted are these: Gynecologic cancer cell panel viability, ATPlite luminescence, 48 h; series mostly up to 57.5 µM. The method, boiled down: as §1
A further assay concerns Hek293T. The assay is described as above. Particulars: Gynecologic cancer cell panel viability, ATPlite luminescence, 48 h, control line for the selectivity index; series mostly up to 57.5 µM. A digest of the protocol:
as §1

The test system of a further assay is JEG-3. The description is as above. The conditions noted are these: Gynecologic cancer cell panel viability, ATPlite luminescence, 48 h; series mostly up to 57.5 µM. A digest of the protocol: as §1
Another assay concerns OV90. The assay is described as above. Particulars: Gynecologic cancer cell panel viability, ATPlite luminescence, 48 h; series mostly up to 57.5 µM. A digest of the protocol:
as §1

Another assay deals with PA-1. Described as above. The conditions noted are these: Gynecologic cancer cell panel viability, ATPlite luminescence, 48 h; series mostly up to 57.5 µM. A digest of the protocol: as §1
In another assay the test system is Tov-21-G. The description is as above. The conditions noted are these: Gynecologic cancer cell panel viability, ATPlite luminescence, 48 h; series mostly up to 57.5 µM. A digest of the protocol: as §1
The next assay deals with Tov112D. The assay is described as above. The conditions noted are these: Gynecologic cancer cell panel viability, ATPlite luminescence, 48 h; series mostly up to 57.5 µM. A digest of the protocol: as §1
Assay [10] deals with Nanoluciferase (engineered Oplophorus gracilirostris luciferase). The experiment in a line: Primary Nanoluciferase (NLuc) qHTS assay for identification of artifact compounds. (AID 1845222).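 Note: NLuc secreted into diluted conditioned medium of S16 cells.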 The method, boiled down: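 NLuc from S16 cell medium (1:55) plus test compounds, 15 min, room temperature. Luminescence after Nano-Glo (1:100) addition, 5 min.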

Sequence of Glutathione peroxidase 1 (Homo sapiens) (P07203 whole entry, looked up): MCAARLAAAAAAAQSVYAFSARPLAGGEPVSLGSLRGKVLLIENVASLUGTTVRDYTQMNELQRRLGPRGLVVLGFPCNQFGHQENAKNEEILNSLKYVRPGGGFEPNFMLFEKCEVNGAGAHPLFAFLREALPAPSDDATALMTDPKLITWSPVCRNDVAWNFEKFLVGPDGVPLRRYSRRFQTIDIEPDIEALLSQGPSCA
Sequence of Phospholipid hydroperoxide glutathione peroxidase GPX4 (Homo sapiens) (P36969 whole entry, looked up): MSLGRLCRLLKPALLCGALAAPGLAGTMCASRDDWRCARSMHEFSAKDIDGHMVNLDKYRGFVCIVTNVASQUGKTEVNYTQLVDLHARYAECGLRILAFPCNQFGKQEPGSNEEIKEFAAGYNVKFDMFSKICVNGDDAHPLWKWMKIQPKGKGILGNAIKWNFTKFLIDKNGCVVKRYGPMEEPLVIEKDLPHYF

With `C[C@@H](c1nc(-c2ccc(C#N)cc2)cs1)[C@](O)(Cn1cncn1)c1cc(F)ccc1F`, the Potency entry in assay [1], in assay [5], in assay [6], in assay [7], in [8] and in [9] was “inactive” throughout. Moreover, the Potency result with C33A, with CASKI, with Es-2, in the assay on HeLa, with Hek293T and in the assay on JEG-3 was “inactive” each time. The Potency result in the assay on OV90, with PA-1, in the assay on Tov-21-G and with Tov112D was “inactive” in each case. In addition, in [2], the result was inactive. The values for the Potency in assay [3] and in assay [4] were 8.17 µM (active) and 11.5 µM (active), respectively.
As to `N#Cc1c[nH]c2c(C(=O)N3CCN(CCc4ccc(F)cc4)CC3)cccc12`, the result in assay [2] was inactive. Besides, the Potency result (in assay [6]; in assay [7]; in assay [8]; with C33A; with CASKI; in the assay with Es-2) was “inactive” each time. Also, the Potency entry in the assay on HeLa, in the assay on Hek293T, with JEG-3, in the assay on OV90, in the assay on PA-1 and in the assay with Tov-21-G was “inactive” throughout. Also, in the assay on Tov112D, the Potency entry was “inactive”.
With `COc1cc(-c2cc(-c3ccc(N4CCNCC4)cc3)cnc2C)cc(OC)c1OC`, the Potency result in [1], in assay [5], in [6], in [7], in assay [8] and in [10] was “inactive” throughout. The Potency result with C33A, in the assay with CASKI, with Es-2, with HeLa, in the assay on Hek293T and in the assay with JEG-3 was “inactive” each time. The Potency result in the assay with PA-1, in the assay on Tov-21-G and with Tov112D was “inactive” each time. The outcome in assay [2] was inactive. Also, the Potency in assay [3] was 9.34 µM (active); in assay [4], 7.42 µM (active).
Take `C=C1/C(=C/C=C2\CCC[C@]3(C)[C@@H]([C@H](C)/C=C/C(=O)C4CC4)CC[C@@H]23)C[C@@H](O)C[C@@H]1O`: the Potency entry in assay [1], in assay [5], in assay [6], in [7], in assay [8] and in assay [10] was “inactive” in each case. For the same compound, the Potency result in the assay on C33A, with CASKI, with Es-2, in the assay on HeLa, in the assay on Hek293T and in the assay with JEG-3 was “inactive” throughout. For the same compound, the Potency result in the assay with OV90, in the assay on PA-1, with Tov-21-G and in the assay with Tov112D was “inactive” each time. The outcome in [2] was inactive. Also, the Potency in assay [3] is 16.3 µM (active); in [4] it was 23 µM (active).
Take `O=C(NCc1ccc(Oc2ccccc2)cc1)c1nc(-c2cc(Br)c(O)c(Br)c2)no1`: the Potency is 20.5 µM (active) in assay [4] and 0.423 µM (active) in [8]. The Potency result (in assay [5]; in assay [6]; in [7]; in assay [10]; with C33A; in the assay with CASKI) was “inactive” each time. The Potency result in the assay with Es-2, in the assay on HeLa, with Hek293T, in the assay with JEG-3, with OV90 and in the assay on PA-1 was “inactive” throughout. For the same compound, the Potency entry in the assay on Tov-21-G and with Tov112D was “inactive” each time.
In the case of `COc1cc(O)ccc1OCCNCC(O)COc1cccc2[nH]c3ccccc3c12` (stereo not given), the Potency entry in assay [1], in assay [5], in assay [6], in assay [7], in [10] and in assay [9] was “inactive” each time. Also, the Potency entry with C33A, in the assay with CASKI, in the assay on Es-2, in the assay on HeLa, in the assay with Hek293T and with JEG-3 was “inactive” each time. Also, the Potency entry with OV90, in the assay on PA-1, with Tov-21-G and with Tov112D was “inactive” in each case. The outcome in assay [2] was inactive. Besides, the Potency in assay [3] and in assay [4] was 20.5 µM (active) throughout.
